# From PubChem BioAssay (NCATS)
# “And” between values parts separate entries of the source, which are not always exact repeats. Equal entries are not always repeated. Records with an inconclusive call do not appear. Where a call stands in place of a potency, no number is given. The source made the active and inactive calls. Unless noted, calls come from the whole dose curve; as a rule, active = well fitted curve in the direction sought with a large enough effect; inconclusive = small, poorly fitted or top-dose-only effect, or another doubt; inactive = no such curve, though single readings can be large; an effect the other way counts as inactive or inconclusive.
# Test system: not listed separately
# Test: Inducers of the Endoplasmic Reticulum Stress Response (ERSR) in human glioma: Validation (AID 504836)
# Settings: human glioma cells, ER stress response reporter; series mostly up to 38.3 µM
# Outline: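 Stably transfected U87-MG human glioma cells carrying a GRP78-based luminescent sensor were seeded at 1000 cells/well, pin-dosed with compounds and incubated 16 h. Luciferase reagent was then added, and end-point luminescence was read after 10 min at room temperature.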
row,SMILES,outcome
1,CN(C)CCC(c1ccccc1)c1ccccn1 (stereo unspecified),inactive
2,CCCCC1C(=O)N(c2ccccc2)N(c2ccccc2)C1=O,inactive
3,N[C@@H](Cc1c[nH]c2ccc(O)cc12)C(=O)O,inactive
4,C[C@]12CC[C@@H]3c4ccc(O)cc4CC[C@H]3[C@@H]1CCC2=O,inactive
5,CCOC(=O)C(C)(C)Oc1ccc(Cl)cc1,inactive
6,NS(=O)(=O)c1cc2c(cc1Cl)NCNS2(=O)=O,inactive
7,C[C@]12C=CC(=O)C=C1CC[C@H]1[C@@H]3C[C@@H](O)[C@](O)(C(=O)CO)[C@@]3(C)C[C@H](O)[C@@]12F,inactive
8,NC(N)=NC(=O)c1nc(Cl)c(N)nc1N,inactive
9,CC(=O)[C@@]1(O)CC[C@H]2[C@@H]3CCC4=CC(=O)CC[C@]4(C)[C@H]3CC[C@@]21C,inactive
10,Cn1cnc2c1c(=O)[nH]c(=O)n2C,inactive
11,Nc1ccn([C@H]2CC[C@@H](CO)O2)c(=O)n1,inactive
12,Oc1ccc(/C=C/c2cc(O)cc(O)c2)cc1,inactive
13,C[C@]12CCC(=O)C=C1CC[C@@H]1[C@@H]2C(=O)C[C@@]2(C)[C@H]1CC[C@]2(O)C(=O)CO,inactive
14,C[C@]12CCC(=O)C=C1CC[C@@H]1[C@@H]2[C@@H](O)C[C@@]2(C)[C@H]1CC[C@]2(O)C(=O)CO,inactive

# Biological target: Ubiquitin carboxyl-terminal hydrolase 1 (Homo sapiens) (UniProt O94782)
# Test: Inhibitors of USP1/UAF1: Pilot qHTS (AID 504865);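 note: rhodamine fluorescence freed from ubiquitin-rhodamine substrate followed over time; top concentration of the series differs between compounds; nearly all actives have a fitted effect of over 35% in size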
# Settings: purified USP1/UAF1, Ub-rhodamine cleavage fluorescence; series mostly up to 114 µM
# Outline: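 Enzyme-free wells gave the negative control, while test wells held 1nM USP1/UAF1 preincubated with compound for 15 min at room temperature. Ub-Rho at 150nM final started the reaction, and fluorescence at 480/540 nm was recorded kinetically.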
# Ubiquitin carboxyl-terminal hydrolase 1 (Homo sapiens), sequence (O94782 whole entry, looked up): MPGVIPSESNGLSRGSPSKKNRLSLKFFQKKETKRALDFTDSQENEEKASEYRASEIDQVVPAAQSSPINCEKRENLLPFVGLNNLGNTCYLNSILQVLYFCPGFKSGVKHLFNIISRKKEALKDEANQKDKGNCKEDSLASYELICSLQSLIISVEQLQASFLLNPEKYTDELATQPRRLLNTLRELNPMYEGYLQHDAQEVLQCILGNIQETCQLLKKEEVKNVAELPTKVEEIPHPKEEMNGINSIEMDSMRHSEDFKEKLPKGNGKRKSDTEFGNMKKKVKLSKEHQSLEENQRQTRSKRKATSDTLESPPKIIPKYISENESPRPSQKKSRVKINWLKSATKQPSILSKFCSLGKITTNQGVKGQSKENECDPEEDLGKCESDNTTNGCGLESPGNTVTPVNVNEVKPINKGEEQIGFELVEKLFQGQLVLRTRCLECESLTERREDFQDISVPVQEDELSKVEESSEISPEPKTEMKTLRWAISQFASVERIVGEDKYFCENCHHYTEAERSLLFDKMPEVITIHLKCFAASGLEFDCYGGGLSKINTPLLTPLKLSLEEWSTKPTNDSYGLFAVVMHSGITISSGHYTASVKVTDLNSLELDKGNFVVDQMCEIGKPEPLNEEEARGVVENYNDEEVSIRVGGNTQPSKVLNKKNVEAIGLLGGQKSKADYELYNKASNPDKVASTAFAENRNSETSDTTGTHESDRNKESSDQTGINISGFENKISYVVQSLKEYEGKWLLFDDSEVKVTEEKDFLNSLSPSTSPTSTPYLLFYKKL
row,SMILES,Potency
1,NCc1cccnc1,inactive
2,OC(O)C(Cl)(Cl)Cl,inactive
3,CCS(=O)(=O)C(C)(C)S(=O)(=O)CC,inactive
4,Cc1c(Cl)c(=O)oc2cc(OP(=O)(OCCCl)OCCCl)ccc12,inactive
5,CC(C)(C)OC(=O)c1ncn2c1[C@@H]1CCCN1C(=O)c1c(Br)cccc1-2,inactive
6,CC(C)C(Br)C(=O)NC(N)=O (stereo unspecified),inactive
7,Nc1ccc(N)cc1,inactive
8,C[N+]1(CCC(C(N)=O)(c2ccccc2)c2ccccc2)CCCCC1,inactive
9,CCOC(=O)NC(O)C(Cl)(Cl)Cl (stereo unspecified),inactive
10,CN1CCc2cc(Cl)c(O)cc2[C@H]2c3ccccc3CC[C@@H]21,inactive
11,CC(C)[N+](C)(CCC(C(N)=O)(c1ccccc1)c1ccccc1)C(C)C,inactive
12,CNC(=O)NC(O)C(Cl)(Cl)Cl (stereo unspecified),inactive
13,CC(C)(O)C(Cl)(Cl)Cl,inactive
14,CCC1(c2ccccc2)CCC(=O)NC1=O (stereo unspecified),inactive
15,CN(C)CC/C=C1\c2ccccc2Sc2ccc(Cl)cc21,inactive
16,c1cc2c(c(N3CCNCC3)c1)OCCO2,inactive
17,C[C@]12CC[C@H]3[C@@H](CC=C4C[C@@H](O)CC[C@@]43C)[C@@H]1CC[C@@H]2O,inactive
18,CCCC(C)C1(CC)C(=O)N=C(S)NC1=O (stereo unspecified),inactive
19,ClC1=C(Cl)C2(Cl)C(CBr)CC1(Cl)C2(Cl)Cl (stereo unspecified),inactive
20,CCN(CC)CCOC(=O)C(C)(c1ccccc1)c1ccccc1,inactive
21,C[N+](C)(C)CCOC(=O)C(O)(c1ccccc1)c1ccccc1,inactive
22,C[C@]12C=CC(=O)C=C1CC[C@@H]1[C@@H]2CC[C@@]2(C)[C@H]1CC[C@]2(C)O,inactive
23,OC(c1ccccc1)(c1ccccc1)C1CCNCC1,inactive
24,CC(C)NCC(O)c1ccc(N)c(C#N)c1 (stereo unspecified),inactive
25,Cc1ncc2n1-c1ccc(Cl)cc1C(c1ccccc1F)=NC2,inactive
26,CN1C(=O)CN=C(c2ccccc2)c2cc([N+](=O)[O-])ccc21,inactive

# Biological target: Bile acid receptor (Homo sapiens) (UniProt Q96RI1)
# Test: qHTS assay for small molecule agonists of farnesoid X receptor signaling (AID 588527; calls by dose curve)
# Settings: HEK293T FXR-UAS-bla, beta-lactamase ratio, 16 h; active compounds read high
# Outline: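 FXR-UAS-bla HEK293T, 10% dialyzed FBS; cpds up to 92 uM titration, 16 h 37 C; CCF4 dye 2 h RT; fluorescence. Normalized to chenodeoxycholic acid 100 uM (100%) and DMSO (0%); Hill fit gives EC50, efficacy.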
# Bile acid receptor (Homo sapiens), sequence (Q96RI1 whole entry, looked up): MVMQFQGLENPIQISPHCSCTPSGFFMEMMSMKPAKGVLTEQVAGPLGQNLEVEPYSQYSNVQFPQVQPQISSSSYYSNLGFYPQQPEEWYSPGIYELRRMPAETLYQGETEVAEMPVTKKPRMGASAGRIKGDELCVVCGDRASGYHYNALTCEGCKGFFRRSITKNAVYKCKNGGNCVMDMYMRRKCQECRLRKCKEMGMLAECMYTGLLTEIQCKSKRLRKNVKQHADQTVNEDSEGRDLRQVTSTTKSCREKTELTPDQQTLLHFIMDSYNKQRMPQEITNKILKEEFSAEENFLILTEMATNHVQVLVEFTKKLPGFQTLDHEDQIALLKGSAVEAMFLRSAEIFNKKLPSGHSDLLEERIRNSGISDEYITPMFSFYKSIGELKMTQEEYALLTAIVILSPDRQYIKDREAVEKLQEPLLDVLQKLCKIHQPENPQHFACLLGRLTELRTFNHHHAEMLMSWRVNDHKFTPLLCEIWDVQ
row,SMILES,activation
1,CCCCC1C(=O)N(c2ccccc2)N(c2ccccc2)C1=O,-3.79% (inactive) and -9.64% (inactive)
2,C[C@]12CC[C@@H]3c4ccc(O)cc4CC[C@H]3[C@@H]1CCC2=O,5.41% (inactive)
3,CCOC(=O)C(C)(C)Oc1ccc(Cl)cc1,1.97% (inactive)
4,NS(=O)(=O)c1cc2c(cc1Cl)NCNS2(=O)=O,-0.539% (inactive) and 0.498% (inactive)
5,Cn1cnc2c1c(=O)[nH]c(=O)n2C,0.0385% (inactive)
6,Oc1ccc(/C=C/c2cc(O)cc(O)c2)cc1,-3.05% (inactive) and -1.39% (inactive)

# Biological target: Peroxisome proliferator-activated receptor delta (Homo sapiens) (UniProt Q03181)
# Test: qHTS assay for small molecule agonists of peroxisome proliferator-activated receptor delta signaling (AID 588534; calls by dose curve)
# Settings: HEK293T PPARdelta-UAS-bla, beta-lactamase ratio, 18 h; series mostly up to 76.7 µM
# Outline: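 Titration series tested in agonist mode on beta-lactamase reporter cells; 18 hrs at 37 C after a 5 hr pre-incubation. Readout: CCF4 fluorescence, 2 hrs RT. Hill equation gives EC50 and maximal response.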
# Peroxisome proliferator-activated receptor delta (Homo sapiens), sequence (Q03181 whole entry, looked up): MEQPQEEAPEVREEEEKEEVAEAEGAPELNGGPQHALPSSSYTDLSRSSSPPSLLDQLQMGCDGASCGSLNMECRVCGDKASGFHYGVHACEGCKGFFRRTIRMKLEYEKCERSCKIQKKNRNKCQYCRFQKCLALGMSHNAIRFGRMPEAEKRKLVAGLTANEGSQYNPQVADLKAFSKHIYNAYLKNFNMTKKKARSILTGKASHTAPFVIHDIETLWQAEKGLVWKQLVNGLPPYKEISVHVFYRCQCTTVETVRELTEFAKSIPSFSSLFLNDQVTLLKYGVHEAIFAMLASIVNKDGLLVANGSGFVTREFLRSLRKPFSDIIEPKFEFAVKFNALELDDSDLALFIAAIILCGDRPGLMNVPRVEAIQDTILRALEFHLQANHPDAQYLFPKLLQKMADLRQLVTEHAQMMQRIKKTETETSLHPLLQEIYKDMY
row,SMILES,outcome
1,CN(C)CCC(c1ccccc1)c1ccccn1 (stereo unspecified),inactive
2,N[C@@H](Cc1c[nH]c2ccc(O)cc12)C(=O)O,inactive
3,CCOC(=O)C(C)(C)Oc1ccc(Cl)cc1,inactive
4,C[C@]12C=CC(=O)C=C1CC[C@H]1[C@@H]3C[C@@H](O)[C@](O)(C(=O)CO)[C@@]3(C)C[C@H](O)[C@@]12F,inactive
5,CC(=O)[C@@]1(O)CC[C@H]2[C@@H]3CCC4=CC(=O)CC[C@]4(C)[C@H]3CC[C@@]21C,inactive
6,Cn1cnc2c1c(=O)[nH]c(=O)n2C,inactive
7,Nc1ccn([C@H]2CC[C@@H](CO)O2)c(=O)n1,inactive
8,Oc1ccc(/C=C/c2cc(O)cc(O)c2)cc1,inactive
9,C[C@]12CCC(=O)C=C1CC[C@@H]1[C@@H]2C(=O)C[C@@]2(C)[C@H]1CC[C@]2(O)C(=O)CO,inactive
10,C[C@]12CCC(=O)C=C1CC[C@@H]1[C@@H]2[C@@H](O)C[C@@]2(C)[C@H]1CC[C@]2(O)C(=O)CO,inactive
